# Test results as given in PubChem BioAssay AID1745850 (National Center for Advancing Translational Sciences (NCATS), 2022).
# Among all 2,100 compounds or so, about 260 (12%) were called active. Inconclusive results (about 58%) are left out. The list shows a part of the results. A number with no mark means an inactive call. Calls follow the shape of the dose curve; as a rule, active = well fitted cell-killing curve with a large enough effect; inconclusive = small, poorly fitted or top-dose-only effect, or effect the other way; inactive = flat fitted curve, though single readings scatter.
# Experiment: Viability Counterscreen for Confirmatory qHTS for Inhibitors of ATXN expression; also: nearly all actives have a fitted effect of over 50% in size
# Conditions: HEK-293 ATXN2-luc cells viability, CellTiter-Fluor, 24 h; activity change, negative = cytotoxicity: at the top concentration
# Excerpt: PI: Daniel Scoles Ph.D. University of Utah School of Medicine, Salt Lake City, Utah MLPCN Grant: NS073009 Spinocerebellar ataxia type 2 (SCA2) is a multisystem neurodegenerative disease caused by a dominantly acting mutation leading to expansion of a polyQ domain in the ataxin-2 protein (ATXN2). SCA2 patients develop progressive ataxia and later lose function in other neuronal systems. Prominent parkinsonian signs develop in some patients. Like many neurodegenerative disorders, no symptomatic or disease-modifying treatments are known. The primary objective of the proposed research is to identify compounds inhibiting ATXN2 expression and to test them for efficacy in SCA2 mouse models. We have developed a cell-based assay paired with an in vivo mouse model using identical luciferase expression constructs. This approach takes advantage of an ATXN2-luciferase transgene, with the luciferase gene flanked by the upstream and downstream portions of the ATXN2 gene. Here we describe a 5-7 dose quantitative high thoroughput screen (qHTS) for compounds lowering ATXN2 expression. We screened the NIH Molecular Libraries Small Molecule Repository (MLSMR) and NCGC's mechanistically annotated (MIPE) and drug repurposing (NPC) collections of compounds for lowering expression of an ATXN2-luciferase reporter in HEK-293 cells. The assay is a multiplexed cell viability assay to ensure target reduction in the absence of cytotoxicity. Secondary qHTS assays included a CMV-luciferase reporter expressed in HEK-293 cells as well as a biochemical assay using recombinant luciferase to detect inhibitors of the reporter enzyme. Compounds that inhibit ATXN2 expression but is not cytotoxic were selected for confirmatory and secondary screens.
# PROTOCOL TABLE (as described by Inglese J, Shamu CE and Guy RK. 2007) SEQUENCE No. (e.g., 1, 2, 3, etc.); […] (e.g., Cells, Incubation, Reagent, etc.); VALUE; DESCRIPTION. 1; Cells; 4 uL; white, solid bottom, 1536-well Greiner assay plate. 2; Incubation; 2 hr; 37 degree C in 5% humidified CO2. 3; Compounds; 23 nL; Kalypsis pintool (Wako USA) equipped with a 1536-well pin head. 4; Incubation; 24 hr; 37 degree C in 5% humidified CO2. 5; Reagent; 1 uL; Gly-Phe-7-Amino-4-trifluoromethylcoumarin. 6; Incubation; 30 min; 37 degree C in 5% humidified CO2. 7; Detection; Fluorescence; ViewLux plate reader (PerkinElmer). 8; Reagent; 3 uL; SteadyGlo luciferase solution (Promega). 9; Incubation; 5 min; room temperature. 10; Detection; Luminescence; ViewLux plate reader (PerkinElmer). NOTES (numbers refer to Sequence numbers above) 1. S2 cells expressing ATXN2-luciferase reporter were suspended in phenol-red free DMEM and dispensed in assay plates using a Multidrop Combi dispenser (Thermo Fisher Scientific). Wells containing medium only were plated on each plate, and values were used to normalize (100% inhibition) in the luciferase and CellTiter-Fluor assays. 2. Assay plates were incubated. Evaporation was prevented by covering assay plates with metal lids containing holes to allow gas diffusion. 3. Compounds were added in a dose response manner with the final concentrations of 57, 11.4, 2.28, 0.46, 0.091, 0.018, 0.0037 uM. Vehicle-only plates, with DMSO being pin-transferred to columns 5-48, were inserted uniformly at the beginning and the end of each library to monitor and record any shifts in assay performance. 5. 125 uM Gly-Phe-7-Amino-4-trifluoromethylcoumarin (MP Biomedicals) working concentration was used at a final concentration of 25 uM. 7. To assess cell viability; the assay plates were read using the ViewLux high-throughput CCD imager (PerkinElmer), wherein single end-point fluorescence measurement was acquired (excitation 405/10; emission 540/25 nm). 8. Detection reagent SteadyGlo Luciferase (Promega) was added to the assay plate. 10. Luminescence is then measured on the ViewLux imager equipped with a clear emission filter using a 2 sec exposure. […]
# Potency is read from the fitted curve at half-maximal effect.
SMILES,"activity change, negative = cytotoxicity",Potency
O=C(/C=C/c1ccccc1)c1cc(Br)ccc(=O)c1O,,22.4 µM (active)
Cn1nc(C(=O)N2CCN(c3ccc(Cl)cc3)CC2)c2c1-c1ccccc1S(=O)(=O)C2,-12.1%,
CCOc1ccccc1C(=O)Nc1ccc2nc(N3CCN(c4ncccn4)CC3)cc(C)c2c1,,11.2 µM (active)
COc1cc(OC)cc(-c2cc3nc(C)c(CCC(=O)O)c(C)n3n2)c1,-13.3% [at 57.5 µM],
Cc1ccc(Nc2c(-c3ccccn3)nc3cc(C)ccn23)cc1,,10 µM (active)
CC(NC(=O)Nc1cccc([N+](=O)[O-])c1)c1ccc2c(c1)OCO2 (centres undefined),-13.6%,
COCc1cc(CN2CCCC2)c(O)c2ncccc12,-19.9%,
NS(=O)(=O)c1ccc(Nc2nc(-c3ccc(F)cc3)cs2)cc1,-8.41%,
O=C(CN1C(=O)c2ccccc2S1(=O)=O)c1ccc(Cl)cc1Cl,-6.86% [at 57.5 µM],
Cc1ccc(Cn2ncc3c(NN)ncnc32)cc1,-26.4% [at 57.5 µM],
CCOC(=O)c1c(C)nn(-c2ccc(NC(=O)/C=C/C(=O)O)cc2)c1C,-10.3% [at 57.5 µM],
COc1cc2c(C(=O)N3CCOCC3)c(CSc3ccccc3)n(C)c2cc1Br,-20.7% [at 57.5 µM],
CCOC(=O)N1CCN(S(=O)(=O)c2ccc(C(=O)NNc3nc4c(C)cc(C)cc4s3)cc2)CC1,-28.2%,
COc1ccc(Cc2nnc(N/N=C/c3ccccc3O)[nH]c2=O)cc1OC,,4.47 µM (active)
COc1ccc2nc(C)cc(NCc3cccc(C(F)(F)F)c3)c2c1,,22.4 µM (active)
O=C(NC(Nc1nc2ccc([N+](=O)[O-])cc2s1)(C(F)(F)F)C(F)(F)F)c1ccccc1,,2.24 µM (active)
CCC(=O)OCCNc1cc(Sc2nc3ccccc3[nH]2)c2nonc2c1[N+](=O)[O-],,3.16 µM (active)
Cn1c(N)c(C(=O)Nc2ccc(-c3ccccc3)cc2)sc1=S,-20.9% [at 57.5 µM],
c1nc(CCO[C@H]2CCCCO2)cc2cc3c(cc12)OCO3,-10.3%,
Cc1onc(-c2ccccc2)c1C(=O)Nc1ccc(S(=O)(=O)NC(C)(C)C)cc1,-0.495% [at 57.5 µM],
Cc1ccc(Sc2nnc(Cc3ccccc3)c3ccccc23)cc1,-20.7% [at 57.5 µM],
Cc1ccc(NC(=O)CSc2ccc(Br)cc2)cc1S(=O)(=O)N1CCOCC1,-29.7% [at 57.5 µM],
NS(=O)(=O)c1ccc(N2N=C(c3ccccc3)CC2c2ccc(F)cc2)cc1 (centres undefined),-3.59%,
COc1ccc(Nc2nc(N3CCCC3)c3ccccc3n2)cc1,,35.5 µM (active)
Nc1cccc2nc3ccccc3cc12,2.62% [at 57.5 µM],

SMILES,"activity change, negative = cytotoxicity",Potency
CCCNC(=O)c1ccc2c(=O)c(O)c(-c3cccc(Br)c3)[nH]c2c1,-22.2% [at 57.5 µM],
CCn1c2ccccc2c2cc(NC(=O)COC(=O)C3CCC(=O)N3)ccc21 (centres undefined),-15.2% [at 57.5 µM],
CC(=O)Oc1ccc(Nc2ccccc2)cc1,-7.23%,
FC(F)(F)c1cc(-c2ccccn2)nc2cc(-c3ccccc3)nn12,-8.59% [at 57.5 µM],
CCOC(=O)c1ccc(N=c2sc(C(=O)OC)cc(=O)n2-c2ccc(C(=O)OCC)cc2)cc1,-19.2%,
Cc1ccc(/C=C2/CNC/C(=C/c3ccc(C)cc3)C2=O)cc1,,11.2 µM (active)
O=C(CSc1nnc(-c2ccccc2)o1)Nc1ccccc1F,-3.09%,
O=C1Nc2c(Br)cc(Br)c3cccc1c23,-20.9% [at 57.5 µM],
Cn1c(=O)c2c(nc(SCCN3CCOCC3)n2Cc2cccc3ccccc23)n(C)c1=O,-9.68%,
CN(C)c1ccc2c(c1)OC(N)=C(C#N)C2c1cccc(F)c1 (centres undefined),-25.8% [at 57.5 µM],
Cn1cc(/C=C/c2cc[n+](C)cc2)c2cc(F)ccc21,-9.68% [at 57.5 µM],
CCCc1nc(NC2CCCCC2)c(C#N)c2c1COC(C)(C)C2,4.08%,
Cc1cc2c(N=O)c(NO)ccc2[nH]1,,12.6 µM (active)
CCCc1cc(C(=O)Nc2ccc(C(=O)c3ccc(C)cc3)cc2)n(C)n1,-29%,
CCc1nc2c(OCc3ccc(Cl)cc3Cl)cccn2c1N(C=O)Cc1ccc(OC)cc1,-19.5%,
COc1ccc(Br)cc1C(=O)Nc1ccccc1N1CCN(C(=O)c2ccccc2)CC1,-13.6%,
COc1nn(-c2ccccc2)c(=O)c(Cl)c1Cl,,2.82 µM (active)
Cc1nn(-c2ccccc2)c2nc(-c3cccs3)cc(C(=O)NN)c12,-21.5% [at 57.5 µM],
Cc1ccc(S(=O)(=O)/C(=C/Cl)NC(=O)c2ccccc2)cc1,,22.4 µM (active)
CC1CCCCN1S(=O)(=O)c1ccc(C(=O)Nc2nnc(-c3ccccc3Cl)o2)cc1 (centres undefined),-5.8%,
COc1ccc(C2CC(c3cccc(Br)c3)=NN2c2ccc(S(N)(=O)=O)cc2)cc1 (centres undefined),-13.6% [at 57.5 µM],
CC(=O)c1ccc(N2CCc3ccccc3C2)c([N+](=O)[O-])c1,-27.8% [at 57.5 µM],
CC(=O)Oc1c(Br)cc(N(C(C)=O)S(=O)(=O)c2ccccc2)c2ccccc12,,28.2 µM (active)
CC(C)n1c(NCc2cc(Cl)ccc2O)nc2ccccc21,-0.178%,
